Screens as filed in PubChem.
This is one part of a sample in which hits are shown more often than they occur.
DUX4 txn inh: inhibitors of DUX4-driven ZSCAN4 reporter expression, primary screen, 293T cells, Gaussia and Italica luciferase; 293T-iDUX4 ZSCAN4-Gaussia luciferase reporter, 24 h; hits give low values; activity change, negative = inhibition, % (test concentration not listed); 0.8% of 37,000 active; AID 1224904, 2016;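 active = mean inhibition of at least 10% in the main channel, exceeding the control channel by a set limit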
Hits are given with their value; i = inactive; ! = not confirmed by another sample.

SMILES | DUX4 txn inh
O=C(Nc1ccccc1F)N1C[C@H]2[C@@H](c3ccccc31)[C@H](CO)N2C(=O)c1ccccc1F | i
O=C(Cc1cccnc1)N1[C@@H](CO)[C@@H]2c3ccccc3NC[C@@H]21 | i
O=S(=O)(c1ccc(F)cc1)N1[C@@H]2CNC[C@H]1C2c1ccc(-c2cccnc2)cc1 (some centres undefined) | i
O=C(c1ccncc1)N1C[C@@H]2N[C@H](C1)C2c1ccc(-c2ccncc2)cc1 (some centres undefined) | i
COc1ccc2c3c(n(C)c2c1)[C@@H](CO)N(C(=O)CN1CCOCC1)CC31CCN(C)CC1 | i
C/C=C/c1ccc(C2[C@@H]3CN(Cc4cccc(OC)c4)C[C@H]2N3)cc1 (some centres undefined) | i
COc1ccc(S(=O)(=O)N[C@@H]2C=C[C@@H](CC(=O)N3CCC(Cc4ccccc4)CC3)O[C@H]2CO)cc1 | i
CCCNC(=O)[C@@H]1[C@@H](CO)[C@@H]2Cn3c(cccc3=O)[C@H]1N2C(=O)C1CCCC1 | i
COc1cccc(CN2CCCCN3[C@@H](CO)[C@@H](c4ccc(-c5ccccc5OC)cc4)[C@@H]3C2)c1 | i
CO[C@@H]1CN(C)C(=O)c2ccc(NS(C)(=O)=O)cc2OC[C@H](C)N(Cc2ccccc2)C[C@@H]1C | i
O=C(c1ccccc1)N1CC(=O)N2[C@@H](CO)[C@H](c3ccc(/C=C/c4ccccc4)cc3)[C@@H]2C1 | i
C[C@H](CO)N1C[C@H](C)[C@H](CN(C)CC2CC2)Oc2cc(C#Cc3ccncc3)ccc2S1(=O)=O | i
COc1ccccc1CNC(=O)C[C@@H]1C[C@@H]2c3cc(NC(=O)NC4CCCC4)ccc3O[C@@H]2[C@@H](CO)O1 | i
O=C(Cc1ccccc1)N1CC(=O)N2[C@H](CO)[C@@H](c3ccc(C#CCc4ccccc4)cc3)[C@@H]2C1 | -33
OC[C@H]1[C@@H](c2ccc(-c3cccc(F)c3)cc2)[C@H]2CN(CCC(F)(F)F)CCCCN21 | -47
O=S(=O)(c1ccccc1)N1CCCCN2[C@@H](CO)[C@H](c3ccc(C#CC4CCCC4)cc3)[C@@H]2C1 | i
COc1cccc(NC(=O)N2CC(=O)N3[C@H](CO)[C@@H](c4ccc(C#CC5CCCCC5)cc4)[C@@H]3C2)c1 | i
O=C(Cc1ccncc1)N1CC[C@@H]2[C@@H](CO)Nc3ccc(-c4cccc(F)c4)cc3[C@@H]21 | i
Cc1ccccc1S(=O)(=O)N1CC[C@@H]2[C@@H](CO)N(C)c3ccc(Br)cc3[C@@H]21 | -23
CCC(=O)N1[C@H](CO)[C@H]2c3ccccc3N(C(=O)c3ccc4c(c3)OCO4)C[C@H]21 | i
COc1ccc2c3c([nH]c2c1)[C@H](CO)N(C)CC31CN(C(=O)Nc2c(C)noc2C)C1 | i
CN(C)C(=O)c1cccc(-c2ccc(C3[C@@H]4CN(C(=O)Cc5ccccc5)C[C@H]3N4)cc2)c1 (some centres undefined) | i
O=C(C[C@@H]1CC[C@H]2[C@@H](COC[C@@H](O)CN2Cc2cccc(Cl)c2)O1)NCc1cccc(F)c1 | i
COc1ccccc1CN1CC[C@@H]2[C@@H](CO)Nc3ccc(-c4cccc(F)c4)cc3[C@@H]21 | -23.5
C[C@H](CO)N1C[C@H](C)[C@H](CN(C)Cc2ccc(C(=O)Nc3ccccc3N)cc2)OCc2cnnn2CCCC1=O | -16.0
SMILES | DUX4 txn inh
COc1ccc2c3c(n(C)c2c1)[C@H](CO)N(Cc1nccs1)CC31CN(C)C1 | i
COc1ccccc1C#Cc1ccc2c(c1)[C@H]1[C@H](CCN1C(=O)CN1CCOCC1)[C@@H](CO)N2 | i
Cc1ccc(-c2ccccc2[C@H]2[C@@H](C#N)N(C(=O)NC3CCCC3)[C@H]2CO)cc1 | i
CC(C)CC#Cc1ccc([C@@H]2[C@@H](CO)N3CCCCN(S(=O)(=O)Cc4ccccc4)C[C@@H]23)cc1 | -14.0
COc1cccc(S(=O)(=O)N2[C@@H]3CNC[C@H]2C3c2ccc(-c3ccccc3C)cc2)c1 (some centres undefined) | i
CCC(=O)N1CC2(C1)[C@@H](c1ccc(-c3ccccc3C)cc1)[C@@H](CO)N2C(=O)CC | i
COCC(=O)N1CC[C@@H]2[C@H]1c1cc(C#Cc3ccc(OC)cc3)ccc1N[C@@H]2CO | -18.1
CN1c2ccc(-c3cccc(F)c3)cc2[C@@H]2[C@@H](CCN2C(=O)C2CCOCC2)[C@@H]1CO | i
O=C(C1CCCC1)N1C[C@@H]2N[C@H](C1)C2c1ccc(-c2ccncc2)cc1 (some centres undefined) | -28!
CCC(=O)N1CC2(C1)[C@H](c1ccc(-c3ccc(F)cc3)cc1)[C@H](CO)N2S(C)(=O)=O | i
C/C=C/c1ccc([C@@H]2[C@@H](CO)N(C(=O)NCCC)[C@H]2CNC(=O)C2CC2)cc1 | i
CCCC(=O)N1CC2(CN(C(=O)C3CC3)C2)c2c(n(C)c3cc(OC)ccc23)[C@H]1CO | i
COc1cccc(NC(=O)N2C[C@@H](O)COC[C@H]3O[C@H](CC(=O)NCCCN4CCOCC4)CC[C@@H]32)c1 | i
COCC#Cc1ccc([C@@H]2[C@H](CO)N3CCCCN(S(=O)(=O)c4ccc(OC)cc4)C[C@@H]23)cc1 | i
C[C@@H]1CN([C@H](C)CO)C(=O)c2ccccc2-c2ccccc2CO[C@@H]1CN(C)Cc1ccc(Cl)c(Cl)c1 | -51.6
COc1ccccc1-c1ccc(C2[C@@H]3CN(Cc4nccs4)C[C@H]2N3)cc1 (some centres undefined) | -43
COc1ccc2c3c(n(C)c2c1)[C@H](CO)N(C(=O)Nc1ccccc1F)CC31CN(C)C1 | i
O=C(C[C@@H]1C[C@@H]2c3cc(NC(=O)NC4CCCC4)ccc3O[C@@H]2[C@H](CO)O1)NCc1ccc2c(c1)OCO2 | i
COc1cccc(C#Cc2ccc3c(c2)[C@H]2[C@H](CCN2C(=O)c2ccccc2F)[C@H](CO)N3)c1 | -28
COc1cccc(-c2ccc(C3[C@@H]4CN(S(=O)(=O)c5ccccc5)C[C@H]3N4)cc2)c1 (some centres undefined) | -20.4
COc1ccc2c3c([nH]c2c1)[C@H](CO)N(C(=O)c1cccnc1)CC31CN(C(=O)NC(C)C)C1 | i
COc1ccc2c3c(n(C)c2c1)[C@@H](CO)N(C)CC31CN(C(=O)Nc2cccc(F)c2)C1 | i
COc1cc(CN2CC3(CCN(C(=O)NC(C)C)CC3)c3c(n(C)c4cc(OC)ccc34)[C@H]2CO)cc(OC)c1 | i
COCC(=O)N1CCC2(CC1)CN(S(C)(=O)=O)[C@@H](CO)c1c2c2ccc(OC)cc2n1C | i
C[C@@H]1CN([C@@H](C)CO)C(=O)CCCn2nncc2CO[C@@H]1CN(C)Cc1ccc(C(=O)O)cc1 | i
SMILES | DUX4 txn inh
COc1ccc(C[C@H]2CCn3nncc3COC[C@@H](c3ccccc3)NC2=O)cc1 | i
CC(=O)N(Cc1cccc(F)c1)C[C@@H]1[C@@H](c2ccccc2)[C@@H](CO)N1C(C)=O | i
CC(C)C#Cc1ccc([C@@H]2[C@H]3CN(C(=O)c4ccc(F)cc4)CCCCN3[C@H]2CO)cc1 | -26.2
O=C(CC1CC1)Nc1ccc2c(c1)[C@H]1C[C@@H](CC(=O)N3CCCCC3)O[C@H](CO)[C@H]1O2 | i
C[C@H](NC(=O)[C@@H]1N[C@@H]2c3ccc(C4=CCCCC4)c(=O)n3C[C@@H]2[C@H]1CO)c1ccccc1 | i
O=C(CN1CCOCC1)N1CC[C@H]2[C@H](CO)Nc3ccc(-c4ccccc4)cc3[C@H]21 | i
